Consider one sequence from paper PMC7862700, “An all-to-all approach to the identification of sequence-specific readers for epigenetic DNA modifications on cytosine”.

Holding throughout (assay): DAPPL (digital affinity profiling via proximity ligation, sequencing); 10 mM Tris-HCl pH 7.5, 50 mM NaCl, 1 mM DTT, 4% glycerol, room temperature, 30 min; GST-TFs on glutathione beads, 16-mer random dsDNA library, 0.1% formaldehyde crosslink after washing; high values mean tight binding
One assay addresses T1, FEV (Homo sapiens, UniProt Q99581 1-238).
T1 sequence: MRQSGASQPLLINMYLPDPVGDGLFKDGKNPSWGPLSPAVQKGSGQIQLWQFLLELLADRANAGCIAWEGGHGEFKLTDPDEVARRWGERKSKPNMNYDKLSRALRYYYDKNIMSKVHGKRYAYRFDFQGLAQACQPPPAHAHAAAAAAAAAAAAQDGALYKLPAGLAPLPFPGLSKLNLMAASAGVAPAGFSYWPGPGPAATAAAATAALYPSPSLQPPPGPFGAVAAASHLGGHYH
Conditions: protein: recombinant; tags: N-terminal GST; dsDNA, one strand shown. Put shortly:
(§1)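 In yeast, human transcription factors were expressed with a GST fusion, then pulled down on glutathione beads and given DNA barcodes. Pooled with a tag-only sample, they were exposed to 200 nmole of a 16-mer random double-stranded DNA library (Tris/NaCl/DTT/glycerol buffer, room temperature, 30 min), washed, crosslinked with 0.1% formaldehyde, proximity-ligated using BsaI/T4 ligase for 1 h at 37 °C, PCR-amplified and read on an Illumina NextSeq500. Each hexamer's frequency of reads for a factor, divided by the matching frequency for the tag-only sample, gives the binding signal.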

In another assay the target is ETV5 (Homo sapiens, UniProt P41161 1-510). Conditions: protein: recombinant; tags: N-terminal GST; dsDNA, one strand shown. In outline:
as §1

The target in the next assay is HSF1 (Homo sapiens, UniProt Q00613 1-529). Conditions: protein: recombinant; tags: N-terminal GST; chain copies: 3; dsDNA, one strand shown. In outline:
as §1

The target in another assay is T2, SPIC (Homo sapiens, UniProt Q8N5J4 1-248).
T2 sequence: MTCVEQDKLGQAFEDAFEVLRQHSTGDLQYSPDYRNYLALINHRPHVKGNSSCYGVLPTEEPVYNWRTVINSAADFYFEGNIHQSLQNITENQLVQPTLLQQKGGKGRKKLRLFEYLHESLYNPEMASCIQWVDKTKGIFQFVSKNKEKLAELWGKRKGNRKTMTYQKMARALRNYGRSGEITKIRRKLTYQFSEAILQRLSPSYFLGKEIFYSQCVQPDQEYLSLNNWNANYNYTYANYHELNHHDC
Conditions: protein: recombinant; tags: N-terminal GST; dsDNA, one strand shown. Put shortly:
as §1

In a further assay the target is ELF4 (Homo sapiens, UniProt Q99607 1-663). Conditions: protein: recombinant; tags: N-terminal GST; dsDNA, one strand shown. Put shortly:
as §1

The target of another assay is T3, ELK4 (Homo sapiens, UniProt P28324-2 1-405).
T3 sequence: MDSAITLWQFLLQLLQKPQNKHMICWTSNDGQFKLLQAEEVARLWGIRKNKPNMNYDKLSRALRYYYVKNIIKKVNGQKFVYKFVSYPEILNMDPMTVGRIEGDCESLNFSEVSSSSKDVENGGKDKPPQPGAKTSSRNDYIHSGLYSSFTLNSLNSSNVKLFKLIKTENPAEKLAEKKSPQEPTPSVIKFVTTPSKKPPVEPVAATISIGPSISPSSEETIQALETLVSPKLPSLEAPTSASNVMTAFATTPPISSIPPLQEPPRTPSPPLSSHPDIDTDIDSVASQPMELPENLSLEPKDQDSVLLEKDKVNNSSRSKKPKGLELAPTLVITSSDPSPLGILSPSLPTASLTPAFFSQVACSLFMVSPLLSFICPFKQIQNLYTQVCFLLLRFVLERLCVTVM
Conditions: protein: recombinant; tags: N-terminal GST; dsDNA, one strand shown. In outline:
as §1

In another assay the target is T4, ETV2 (Homo sapiens, UniProt O00321 1-342).
T4 sequence: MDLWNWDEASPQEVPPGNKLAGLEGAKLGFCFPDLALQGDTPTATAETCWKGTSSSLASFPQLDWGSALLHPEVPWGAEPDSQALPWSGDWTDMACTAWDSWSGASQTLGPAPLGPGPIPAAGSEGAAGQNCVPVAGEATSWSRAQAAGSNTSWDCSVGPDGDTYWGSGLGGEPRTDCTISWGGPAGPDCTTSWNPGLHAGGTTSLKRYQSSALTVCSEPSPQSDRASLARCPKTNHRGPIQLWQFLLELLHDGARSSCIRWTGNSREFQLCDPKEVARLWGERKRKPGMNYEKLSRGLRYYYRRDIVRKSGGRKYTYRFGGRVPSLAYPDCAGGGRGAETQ
Conditions: protein: recombinant; tags: N-terminal GST; dsDNA, one strand shown. Put shortly: as §1

The target of another assay is T5, ELF3 (Homo sapiens, UniProt P78545 1-371).
T5 sequence: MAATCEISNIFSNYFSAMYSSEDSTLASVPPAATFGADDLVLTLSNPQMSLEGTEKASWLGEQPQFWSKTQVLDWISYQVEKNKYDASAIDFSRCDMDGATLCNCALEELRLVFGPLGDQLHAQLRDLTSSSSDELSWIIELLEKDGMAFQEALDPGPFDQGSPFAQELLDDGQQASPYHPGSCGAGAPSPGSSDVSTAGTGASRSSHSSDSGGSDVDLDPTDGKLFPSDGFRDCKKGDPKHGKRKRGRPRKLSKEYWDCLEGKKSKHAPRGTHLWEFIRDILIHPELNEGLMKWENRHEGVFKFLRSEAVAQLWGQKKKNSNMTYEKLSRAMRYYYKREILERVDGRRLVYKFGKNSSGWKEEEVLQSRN
Conditions: protein: recombinant; tags: N-terminal GST; dsDNA, one strand shown. In outline:
as §1

In the next assay the target is CRX (Homo sapiens, UniProt O43186 1-299). Conditions: protein: recombinant; tags: N-terminal GST; dsDNA, one strand shown. Put shortly:
as §1

The next assay has as its target ETV1 (Homo sapiens, UniProt P50549 1-477). Conditions: protein: recombinant; tags: N-terminal GST; dsDNA, one strand shown. Put shortly: as §1
Another assay has as its target T6, ERF (Homo sapiens, UniProt P50548 1-548).
T6 sequence: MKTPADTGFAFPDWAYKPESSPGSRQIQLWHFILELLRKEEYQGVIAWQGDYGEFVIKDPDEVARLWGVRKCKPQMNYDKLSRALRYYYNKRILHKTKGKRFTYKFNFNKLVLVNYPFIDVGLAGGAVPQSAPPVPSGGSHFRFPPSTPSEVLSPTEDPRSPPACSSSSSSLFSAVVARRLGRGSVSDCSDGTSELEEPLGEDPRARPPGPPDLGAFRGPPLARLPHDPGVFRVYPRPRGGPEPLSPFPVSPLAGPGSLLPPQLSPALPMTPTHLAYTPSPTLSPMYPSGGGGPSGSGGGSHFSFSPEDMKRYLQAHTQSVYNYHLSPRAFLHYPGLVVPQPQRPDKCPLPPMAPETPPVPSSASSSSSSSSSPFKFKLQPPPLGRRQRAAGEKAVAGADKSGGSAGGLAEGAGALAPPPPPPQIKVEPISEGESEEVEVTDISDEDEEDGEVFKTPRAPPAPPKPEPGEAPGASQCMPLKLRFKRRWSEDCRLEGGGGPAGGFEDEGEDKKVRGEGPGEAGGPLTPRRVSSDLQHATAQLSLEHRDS
Conditions: protein: recombinant; tags: N-terminal GST; dsDNA, one strand shown. Put shortly:
as §1

For the next assay, the target named is T7, ETV3L (Homo sapiens, UniProt Q6ZN32 1-361).
T7 sequence: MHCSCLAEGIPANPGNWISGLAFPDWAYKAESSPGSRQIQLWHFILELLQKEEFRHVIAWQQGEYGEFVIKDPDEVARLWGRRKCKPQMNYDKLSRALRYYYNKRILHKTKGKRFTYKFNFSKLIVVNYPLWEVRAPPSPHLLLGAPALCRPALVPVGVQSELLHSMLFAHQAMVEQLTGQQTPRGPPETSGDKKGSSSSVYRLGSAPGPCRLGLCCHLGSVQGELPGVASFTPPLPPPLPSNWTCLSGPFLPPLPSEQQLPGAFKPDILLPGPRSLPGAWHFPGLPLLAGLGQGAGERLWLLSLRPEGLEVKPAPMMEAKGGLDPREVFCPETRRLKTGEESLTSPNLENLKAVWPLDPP
Conditions: protein: recombinant; tags: N-terminal GST; dsDNA, one strand shown. Put shortly:
as §1

A further assay addresses T8, ETS2 (Homo sapiens, UniProt P15036 1-469).
T8 sequence: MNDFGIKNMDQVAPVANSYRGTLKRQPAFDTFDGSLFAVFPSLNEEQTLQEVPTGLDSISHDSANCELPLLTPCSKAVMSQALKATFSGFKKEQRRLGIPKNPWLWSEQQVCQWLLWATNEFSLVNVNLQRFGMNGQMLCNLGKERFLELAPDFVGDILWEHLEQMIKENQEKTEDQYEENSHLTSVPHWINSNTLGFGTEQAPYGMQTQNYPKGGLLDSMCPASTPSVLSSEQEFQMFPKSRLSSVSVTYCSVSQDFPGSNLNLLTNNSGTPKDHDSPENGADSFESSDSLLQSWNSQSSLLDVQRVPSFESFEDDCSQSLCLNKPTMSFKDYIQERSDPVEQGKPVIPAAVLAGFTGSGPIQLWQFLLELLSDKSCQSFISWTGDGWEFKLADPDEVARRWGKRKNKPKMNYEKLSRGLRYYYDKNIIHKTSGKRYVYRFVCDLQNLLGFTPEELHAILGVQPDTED
Conditions: protein: recombinant; tags: N-terminal GST; dsDNA, one strand shown. Put shortly:
as §1

Another assay concerns the target T9, SPDEF (Homo sapiens, UniProt O95238 1-335).
T9 sequence: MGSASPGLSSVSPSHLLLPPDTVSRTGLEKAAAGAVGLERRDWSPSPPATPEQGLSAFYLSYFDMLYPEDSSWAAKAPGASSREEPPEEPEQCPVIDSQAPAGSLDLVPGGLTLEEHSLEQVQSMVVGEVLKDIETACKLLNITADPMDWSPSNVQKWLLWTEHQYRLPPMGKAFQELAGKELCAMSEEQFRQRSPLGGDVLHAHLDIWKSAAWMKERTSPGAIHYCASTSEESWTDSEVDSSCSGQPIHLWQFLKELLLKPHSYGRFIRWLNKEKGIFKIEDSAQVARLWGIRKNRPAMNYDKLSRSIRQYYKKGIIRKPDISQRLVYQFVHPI
Conditions: protein: recombinant; tags: N-terminal GST; dsDNA, one strand shown. Put shortly:
as §1

For a further assay, the target named is T10, ETV7 (Homo sapiens, UniProt Q9Y603 1-341).
T10 sequence: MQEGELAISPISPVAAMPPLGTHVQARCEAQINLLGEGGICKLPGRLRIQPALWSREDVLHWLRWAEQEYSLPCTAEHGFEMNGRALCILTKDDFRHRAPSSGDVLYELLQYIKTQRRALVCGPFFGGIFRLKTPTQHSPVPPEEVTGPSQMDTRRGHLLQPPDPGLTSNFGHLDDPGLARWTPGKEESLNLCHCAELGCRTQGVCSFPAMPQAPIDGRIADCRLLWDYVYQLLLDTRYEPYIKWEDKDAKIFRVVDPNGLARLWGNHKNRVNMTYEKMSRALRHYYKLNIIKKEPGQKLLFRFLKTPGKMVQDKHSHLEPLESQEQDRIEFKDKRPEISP
Conditions: protein: recombinant; tags: N-terminal GST; dsDNA, one strand shown. Put shortly: as §1

The next assay has as its target T11, ELF5 (Homo sapiens, UniProt Q9UKW6-2 1-255).
T11 sequence: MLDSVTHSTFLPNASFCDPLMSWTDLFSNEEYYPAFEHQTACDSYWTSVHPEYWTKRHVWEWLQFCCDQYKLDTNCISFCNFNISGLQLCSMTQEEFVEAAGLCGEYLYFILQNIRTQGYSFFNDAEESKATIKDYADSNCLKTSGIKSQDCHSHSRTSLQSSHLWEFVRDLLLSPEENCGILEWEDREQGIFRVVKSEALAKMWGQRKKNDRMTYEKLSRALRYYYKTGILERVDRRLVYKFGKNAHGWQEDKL
Conditions: protein: recombinant; tags: N-terminal GST; dsDNA, one strand shown. Put shortly:
as §1

The target in another assay is T12, ETV3 (Homo sapiens, UniProt P41162-2 1-143).
T12 sequence: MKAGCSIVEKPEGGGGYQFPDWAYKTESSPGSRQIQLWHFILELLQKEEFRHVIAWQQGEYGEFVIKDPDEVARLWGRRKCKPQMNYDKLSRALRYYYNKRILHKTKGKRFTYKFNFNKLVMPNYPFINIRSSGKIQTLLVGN
Conditions: protein: recombinant; tags: N-terminal GST; dsDNA, one strand shown. In outline:
as §1

The target in the next assay is ETV6 (Homo sapiens, UniProt P41212 1-452). Conditions: protein: recombinant; tags: N-terminal GST; dsDNA, one strand shown. In outline:
as §1

Sequence of ETV5 (P41161 whole entry): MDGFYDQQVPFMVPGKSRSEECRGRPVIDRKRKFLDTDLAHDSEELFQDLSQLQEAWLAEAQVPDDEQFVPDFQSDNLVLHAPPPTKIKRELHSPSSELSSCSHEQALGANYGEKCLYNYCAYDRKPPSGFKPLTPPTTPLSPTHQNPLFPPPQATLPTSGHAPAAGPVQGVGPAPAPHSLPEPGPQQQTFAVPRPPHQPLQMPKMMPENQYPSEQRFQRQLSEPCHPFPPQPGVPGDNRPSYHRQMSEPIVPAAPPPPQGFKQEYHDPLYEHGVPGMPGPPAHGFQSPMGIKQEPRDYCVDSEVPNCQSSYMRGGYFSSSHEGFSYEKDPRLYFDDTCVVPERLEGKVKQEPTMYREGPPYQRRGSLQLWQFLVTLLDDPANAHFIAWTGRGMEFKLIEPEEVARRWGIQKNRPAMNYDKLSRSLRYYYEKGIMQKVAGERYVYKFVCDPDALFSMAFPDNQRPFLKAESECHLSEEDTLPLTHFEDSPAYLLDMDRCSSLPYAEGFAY
Sequence of ETV1 (P50549 whole entry): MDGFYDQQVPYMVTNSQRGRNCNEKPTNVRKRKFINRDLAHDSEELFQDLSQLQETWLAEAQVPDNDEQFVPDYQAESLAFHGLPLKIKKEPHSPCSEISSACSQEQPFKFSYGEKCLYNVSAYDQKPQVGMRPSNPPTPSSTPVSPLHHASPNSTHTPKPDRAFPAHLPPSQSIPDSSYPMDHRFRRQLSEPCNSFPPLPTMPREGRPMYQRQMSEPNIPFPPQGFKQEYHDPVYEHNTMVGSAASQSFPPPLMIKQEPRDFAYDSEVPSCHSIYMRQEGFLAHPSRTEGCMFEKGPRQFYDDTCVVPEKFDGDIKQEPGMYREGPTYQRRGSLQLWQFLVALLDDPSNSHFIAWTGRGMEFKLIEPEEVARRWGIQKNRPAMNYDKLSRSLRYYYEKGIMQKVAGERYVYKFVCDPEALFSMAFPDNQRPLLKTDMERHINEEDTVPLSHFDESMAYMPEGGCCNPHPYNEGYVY
Sequence of HSF1 (Q00613 whole entry): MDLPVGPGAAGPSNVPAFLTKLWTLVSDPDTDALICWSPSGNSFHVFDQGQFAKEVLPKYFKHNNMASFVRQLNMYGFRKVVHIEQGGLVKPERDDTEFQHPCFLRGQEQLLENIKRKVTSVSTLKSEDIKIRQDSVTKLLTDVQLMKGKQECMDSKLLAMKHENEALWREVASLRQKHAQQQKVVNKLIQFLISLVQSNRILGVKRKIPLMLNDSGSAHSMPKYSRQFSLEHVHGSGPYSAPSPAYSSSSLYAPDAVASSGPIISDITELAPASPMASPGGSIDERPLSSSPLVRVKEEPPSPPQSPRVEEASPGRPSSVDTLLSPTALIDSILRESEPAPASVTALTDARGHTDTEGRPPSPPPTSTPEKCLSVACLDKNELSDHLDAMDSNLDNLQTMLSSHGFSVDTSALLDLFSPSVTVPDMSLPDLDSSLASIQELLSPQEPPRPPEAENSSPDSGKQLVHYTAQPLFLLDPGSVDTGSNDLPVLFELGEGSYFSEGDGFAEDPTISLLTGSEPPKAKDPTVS
Sequence of CRX (O43186 whole entry): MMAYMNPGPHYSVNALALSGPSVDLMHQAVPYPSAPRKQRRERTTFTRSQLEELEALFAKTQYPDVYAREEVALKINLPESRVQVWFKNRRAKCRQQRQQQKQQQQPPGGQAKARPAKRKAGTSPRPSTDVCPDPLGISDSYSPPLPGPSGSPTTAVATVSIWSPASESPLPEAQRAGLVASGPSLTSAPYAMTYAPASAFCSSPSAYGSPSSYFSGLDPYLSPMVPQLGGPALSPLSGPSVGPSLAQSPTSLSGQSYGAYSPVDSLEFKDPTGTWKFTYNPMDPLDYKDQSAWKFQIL
Sequence of ETV6 (P41212 whole entry): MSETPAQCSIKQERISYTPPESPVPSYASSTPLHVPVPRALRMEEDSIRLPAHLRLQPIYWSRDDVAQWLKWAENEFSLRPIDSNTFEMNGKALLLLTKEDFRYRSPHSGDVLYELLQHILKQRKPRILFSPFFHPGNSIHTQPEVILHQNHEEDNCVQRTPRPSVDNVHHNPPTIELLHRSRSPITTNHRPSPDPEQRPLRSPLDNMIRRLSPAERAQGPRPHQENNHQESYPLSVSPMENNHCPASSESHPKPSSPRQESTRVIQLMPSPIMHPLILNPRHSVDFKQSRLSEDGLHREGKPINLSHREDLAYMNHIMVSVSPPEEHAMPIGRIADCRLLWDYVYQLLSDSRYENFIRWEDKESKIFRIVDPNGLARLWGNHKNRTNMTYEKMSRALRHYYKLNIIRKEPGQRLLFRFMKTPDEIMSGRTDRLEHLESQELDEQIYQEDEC
Sequence of ELF4 (Q99607 whole entry): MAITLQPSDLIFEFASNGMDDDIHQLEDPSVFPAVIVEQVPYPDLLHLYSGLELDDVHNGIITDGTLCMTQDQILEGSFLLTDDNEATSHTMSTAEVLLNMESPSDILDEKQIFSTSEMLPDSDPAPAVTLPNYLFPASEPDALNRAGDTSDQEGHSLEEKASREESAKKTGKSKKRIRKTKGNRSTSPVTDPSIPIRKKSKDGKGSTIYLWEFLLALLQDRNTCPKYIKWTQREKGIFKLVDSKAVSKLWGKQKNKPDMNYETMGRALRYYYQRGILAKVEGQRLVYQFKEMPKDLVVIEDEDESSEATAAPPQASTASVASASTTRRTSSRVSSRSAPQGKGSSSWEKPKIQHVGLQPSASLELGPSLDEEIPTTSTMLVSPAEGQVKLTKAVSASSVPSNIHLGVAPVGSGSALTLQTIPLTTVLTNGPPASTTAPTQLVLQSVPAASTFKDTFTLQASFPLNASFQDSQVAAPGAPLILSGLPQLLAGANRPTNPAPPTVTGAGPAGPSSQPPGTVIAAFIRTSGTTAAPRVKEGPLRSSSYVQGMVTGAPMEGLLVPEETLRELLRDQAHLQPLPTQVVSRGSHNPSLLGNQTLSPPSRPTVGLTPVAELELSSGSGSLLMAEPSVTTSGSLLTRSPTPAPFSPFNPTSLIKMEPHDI

As to TAACCC, the binding signal in the assay with FEV was 1.26 fold enrichment (6-mer frequency, TF over GST control); in the assay with ETV5 it was 1.31 fold enrichment (6-mer frequency, TF over GST control); with HSF1 it was 1.3 fold enrichment (6-mer frequency, TF over GST control); in the assay with SPIC, 1.35 fold enrichment (6-mer frequency, TF over GST control); with ELF4, 1.32 fold enrichment (6-mer frequency, TF over GST control); with ELK4, 1.2 fold enrichment (6-mer frequency, TF over GST control). The binding signal was 1.17 fold enrichment (6-mer frequency, TF over GST control) in the assay with ETV2; 1.29 fold enrichment (6-mer frequency, TF over GST control) with ELF3; 1.77 fold enrichment (6-mer frequency, TF over GST control) with CRX; 1.29 fold enrichment (6-mer frequency, TF over GST control) in the assay with ETV1; 1.17 fold enrichment (6-mer frequency, TF over GST control) with ERF; 1.22 fold enrichment (6-mer frequency, TF over GST control) in the assay with ETV3L. Further, the binding signal in the assay with ETS2 was 1.26 fold enrichment (6-mer frequency, TF over GST control); with SPDEF it was 1.32 fold enrichment (6-mer frequency, TF over GST control); in the assay with ETV7 it was 1.31 fold enrichment (6-mer frequency, TF over GST control); in the assay with ELF5, 1.3 fold enrichment (6-mer frequency, TF over GST control); in the assay with ETV3, 1.26 fold enrichment (6-mer frequency, TF over GST control); in the assay with ETV6, 1.3 fold enrichment (6-mer frequency, TF over GST control).
